Screens deposited in PubChem BioAssay by National Center for Advancing Translational Sciences (NCATS).
Most compounds without a hit are left out; they make up all but 11% or so of the library.
3T3 cytotox – Cytotoxic Profiling in NIH 3T3 Cell Line of Diverse Libraries Using Quantitative High-Throughput Screening | NIH 3T3 viability, CellTiter-Glo ATP luminescence, 48-72 h | Potency, µM (highest dose often 96.7 µM), without a hit: at the highest dose activity change, negative = cytotoxicity, actives largely listed as inhibitors | actives 4.3% (n = 94,000) | AID 1345082, 2018; note: nearly all actives have a fitted effect of over 55% in size
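Cytotoxicity is measured as loss of cellular ATP: NIH 3T3 cells (400/well) are exposed to compound for 48 or 72 hr at 37 °C, then CellTiter-Glo luminescence is imaged after 10 min at room temperature.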
hNpr1 antagonist – Natriuretic polypeptide receptor (hNpr1) antagonism - Primary qHTS; Atrial natriuretic peptide receptor 1 (Homo sapiens), P16066; AID 1347048, 2019; Potency, µM (titrated, usually from 46.3 µM), without a hit: at the highest dose activity change, negative = inhibition, usual class: inhibitors; HEK293 hNpr1 GloSensor cGMP, ANP-stimulated luminescence; actives 1.6% (n = 76,000); calls by dose curve; note: nearly all actives have a fitted effect of over 60% in size
Target sequence (P16066 whole entry, looked up): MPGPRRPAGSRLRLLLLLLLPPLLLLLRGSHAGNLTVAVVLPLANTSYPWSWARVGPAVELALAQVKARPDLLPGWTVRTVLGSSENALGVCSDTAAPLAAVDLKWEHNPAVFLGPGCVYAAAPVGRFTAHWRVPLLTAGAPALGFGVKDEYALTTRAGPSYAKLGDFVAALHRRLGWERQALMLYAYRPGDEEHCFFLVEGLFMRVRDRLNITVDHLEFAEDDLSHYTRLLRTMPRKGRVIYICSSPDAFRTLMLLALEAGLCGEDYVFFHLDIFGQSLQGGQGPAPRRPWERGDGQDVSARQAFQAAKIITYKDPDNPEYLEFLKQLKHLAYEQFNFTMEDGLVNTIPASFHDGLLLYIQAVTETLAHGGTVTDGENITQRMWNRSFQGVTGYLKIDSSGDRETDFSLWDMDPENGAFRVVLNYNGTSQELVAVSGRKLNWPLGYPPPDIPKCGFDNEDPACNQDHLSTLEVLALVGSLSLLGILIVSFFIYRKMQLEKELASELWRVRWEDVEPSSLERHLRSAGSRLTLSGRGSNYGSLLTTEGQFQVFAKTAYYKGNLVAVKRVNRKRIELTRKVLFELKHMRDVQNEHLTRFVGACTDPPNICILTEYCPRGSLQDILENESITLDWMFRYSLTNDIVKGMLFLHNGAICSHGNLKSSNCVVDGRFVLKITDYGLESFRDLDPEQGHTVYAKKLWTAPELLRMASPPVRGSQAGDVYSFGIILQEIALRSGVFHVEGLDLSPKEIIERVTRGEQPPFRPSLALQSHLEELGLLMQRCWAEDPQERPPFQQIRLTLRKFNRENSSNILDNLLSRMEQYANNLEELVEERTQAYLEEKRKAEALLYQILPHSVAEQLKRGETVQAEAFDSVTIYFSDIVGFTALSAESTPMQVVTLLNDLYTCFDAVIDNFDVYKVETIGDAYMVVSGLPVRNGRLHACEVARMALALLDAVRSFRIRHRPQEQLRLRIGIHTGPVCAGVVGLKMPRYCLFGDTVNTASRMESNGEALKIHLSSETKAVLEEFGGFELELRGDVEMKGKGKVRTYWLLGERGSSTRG
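Compound pre-incubated 30 min at room temperature on GloSensor-loaded HEK293 cells stably carrying hNpr1 and the pGS-40F cGMP biosensor. Stimulation uses hNppA at 0.1 nM final; luminescence is taken at baseline and 20 min post-agonist.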
HEK cytotox – Cytotoxic Profiling in HEK 293 Cell Line of Diverse Libraries Using Quantitative High-Throughput Screening; HEK 293 viability, ATP luminescence (CellTiter-Glo), 48-72 h; Potency, µM (series often up to 115 µM), for the others: at the highest dose activity change, negative = cytotoxicity, hits mostly inhibitors; actives 6.6% (n = 94,000); AID 1345083, 2018; note: nearly all actives have a fitted effect of over 60% in size
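Cells seeded first (HEK 293, 250 cells/well), then compound added by pintool. Incubation ran 48 or 72 hr at 37 degree Celsius. CellTiter-Glo was added and luminescence imaged after 10 min at room temperature.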
Luciferase inh – Firefly luciferase inhibition profiling of diverse chemical library using quantitative high-throughput screening | Potency, µM (titrated, usually from 115 µM), actives largely listed as inhibitors | actives 2.5% (n = 76,000) | purified P. pyralis luciferase, luminescence, biochemical; note: nearly all actives have a fitted effect of over 65% in size
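Purified 10nM P. pyralis luciferase with 10uM D-luciferin and 10uM ATP in 50mM Tris acetate pH 7.5, 10mM Mg acetate, 0.01% Tween-20, 0.05% BSA. qHTS titration; luminescence read by CCD imager.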
Numbers without * were called inactive; i = inactive; ? = inconclusive; . = not tested or not shown; ! = not confirmed by another sample; [ ] = another dose, or the depositor's remark. Unless noted, calls come from the whole dose curve; as a rule, active = well fitted curve in the direction sought with a large enough effect; inconclusive = small, poorly fitted or top-dose-only effect, or another doubt; inactive = no such curve, though single readings can be large; an effect the other way counts as inactive or inconclusive. % is set by controls: 0 for no effect and ±100 for the full control effect; potency is the fitted concentration of half-maximal effect.

SMILES	3T3 cytotox	hNpr1 antagonist	HEK cytotox	Luciferase inh
Cc1ccccc1S(=O)(=O)N1CCCCC1c1nc(CCOCC2CCOCC2)no1 (centres undefined)	-21%	.	?	.
CCc1nc2c(c(-c3ccc(Cl)cc3)n1)CN(Cc1cccc(OC)c1)CC2	13µM*	7%	?	i
Cc1nn(-c2ccccc2[N+](=O)[O-])c(C)c1[C@@H]1C=C[C@@H](NCc2ccc(C(C)C)cc2)C1	?	?	20µM*	i
Cc1cc(C)cc(-c2ccc(CN3CCCC3C(=O)NC(C)C)cc2)c1 (centres undefined)	?	.	50µM*	.
O=C(NCCCc1ccccc1)c1cc2n(n1)CC(c1ccc3c(c1)OCO3)OC2 (centres undefined)	28µM*	-23%	?	i
O=C(c1ccc(Cl)nc1)N1CCN(c2ccc3nnc(C4CC4)n3n2)CC1	-29%	.	-3%	.
Cc1ccc(-c2cc(N3CCCN(C(=O)Cc4ccccc4Cl)CC3)n[nH]2)cc1C	40µM*	-3%	?	?
O=C1[C@@H]2C[C@@H](CN2CC2CC2)Oc2ccccc2N1Cc1ccc(OC(F)(F)F)cc1	40µM*	?	56µM*	i
Cc1noc(-c2ccc3c(c2)OCO3)c1C(=O)N1CCC(Cc2ccccc2)CC1	?	-26%	?	i
CC1CCN(C(=O)CCC2(Cc3ccc4ccccc4c3)CCC(=O)N2)CC1 (centres undefined)	i	4%	14%	i
O=C(c1cc(Cl)ccc1Cl)N1CCN(c2cc(-c3cccs3)[nH]n2)CC1	?	?	45µM*	i
COc1ccccc1OCCNC(=O)c1c(-c2ccccc2)cc(=O)n2c1CCC2	-5%	.	2%	.
COc1ccc(-c2ccccc2NC(=O)C2CCCN(Cc3c(O)cccc3OC)C2)cc1 (centres undefined)	?	?	20µM*	i
O=C1Nc2ccc(-c3ccccc3)cc2C(=O)N2CCN(C(=O)c3ccccc3)C[C@H]12	?	-13%[70.6 µM]	89µM*	i
COc1ccc(-n2c(=O)c3c(n2Cc2ccccc2)CN(C(C)=O)CC3)cc1	?	5%[70.6 µM]	3%[172 µM]	i
Cc1ccc(NC(=O)c2ccc3c(c2)N(C)C2CCCCCN2C3=O)cc1 (centres undefined)	?	3%	?	?
COCCn1c(=O)c(C(=O)N2CCOCC2)nc2cccnc21	-16%[138 µM]	.	-1%[172 µM]	.
Cc1nn(-c2ccccc2)c2c1C(C)N(C1CCN(C(=O)c3ccc(F)cc3)CC1)C2=O (centres undefined)	35µM*!	.	?	.
CCn1cc(-c2ccc(OC)cc2)cc1C(=O)N1CCCCCC1	-30%	-7%	?	i
Cc1noc(C)c1C(=O)N1CCC2(CC1)CN(C(=O)c1ccc(Cl)cc1)CCO2	6.3µM*	.	0%	.
Cc1cc(CN2CCCC(CCNC(=O)C3(N)CC3)C2)oc1C (centres undefined)	-19%	-4%	-9%	i
Fc1ccccc1-c1noc(-c2nc(Cc3ccccc3)no2)n1	0%	4%	0%	20µM*
O=C(c1ccncc1)N1CCC(Oc2ccccc2-c2nc(-c3ccccc3)no2)C1 (centres undefined)	?	1%	40µM*	?
O=C(O)[C@H]1C[C@]2(CCCCNC2=O)N(C(=O)CCc2ccccc2)[C@H]1c1ccco1	?	.	-27%	.
O=C(Nc1cc(-c2ccccn2)nn1-c1ccccc1)c1ccc2ccccc2n1	-24%	.	-17%	.
SMILES	3T3 cytotox	hNpr1 antagonist	HEK cytotox	Luciferase inh
CN(C)S(=O)(=O)N1CC(n2cnnc2C2CCCO2)C1 (centres undefined)	-12%	.	-15%	.
COc1ccccc1CNC(=O)C1CCCN1c1nccc(Nc2ccccc2F)n1 (centres undefined)	?	.	40µM*	.
COc1ccc2c3c1CN(C(=O)NCc1ccccc1)CC3=CC(C)(C)CO2	?	.	40µM*	.
CO[C@@H]1COCC[C@H]1NC1CCN(c2ncc3ccc(F)cc3n2)CC1	-4%	2%	-2%	i
COc1ccc(F)cc1-c1cccc(C(=O)NCCNC(=O)c2ccc(F)cc2)c1	?	.	35µM*	.
O=C(c1ccccc1)N1CCC(C(=O)N2CCCC(c3nc4ncccc4[nH]3)C2)CC1 (centres undefined)	-12%	.	-13%	.
COc1ccccc1-c1cccc(CN2CCCC(C(=O)NCCCc3ccccc3)C2)c1 (centres undefined)	35µM*	.	?	.
Clc1ccc(C2Cn3nnc(-c4nc(-c5ccc6c(c5)OCO6)no4)c3CO2)cc1 (centres undefined)	4%	4%	2%	i
COc1ccc(CCC(=O)N2CC[C@@H]3COCCN(Cc4ccncc4)[C@@H]3C2)cc1	?	-12%	-4%	40µM*
O=C1CCC2(CCN1CC1CC1)CCN(C(=O)c1ccc3c(c1)OCO3)CC2	-7%	-12%	0%	?
COc1ccc(-c2ccccc2C(=O)NCc2cccnc2)nn1	-5%[138 µM]	.	0%[172 µM]	.
O=C(C1CCCN([S+](=O)([O-])c2cccs2)C1)N1CCCC(c2nc3ncccc3[nH]2)C1 (centres undefined)	?	.	89µM*	.
CCOC(=O)CCNC(=O)N1CCC(N2C(=O)C3(CCCCC3)C2c2ccccc2)CC1 (centres undefined)	-27%	.	-15%	.
COc1cccc(C(=O)N2CCn3c(nnc3-c3ccc(NC(C)=O)cc3)C2)c1	-8%	.	-6%	.
COc1cncc(-c2cn(C)c(=O)n3cc(CNc4ccccc4)nc23)c1	?	-9%[70.6 µM]	?	i
Cc1ccc(S(=O)(=O)N2CC[C@H](c3nc4ccccc4[nH]3)C2)cc1	89µM*	-9%[70.6 µM]	?	i
O=C(N[C@H]1C[C@H]2C(=O)Nc3ccc(-c4cccs4)cc3C(=O)N2C1)c1ccccc1	?	?	32µM*	i
CN(Cc1ccccc1)C(=O)C[C@@H]1c2nc(NC(=O)c3ccc(F)cc3)sc2C[C@@H]2[C@](C)(CO)[C@H](O)CC[C@]21C	25µM*	-10%	?	i
c1cnc2cc(-c3nc(C4CCOC4)no3)ccc2n1 (centres undefined)	-23%	12%	-24%	?
N#Cc1cccc(NC(=O)O[C@@H]2CO[C@H]3[C@@H]2OC[C@@H]3n2nnnc2SC2CCCC2)c1	4%	5%	3%	i
CCOc1ccccc1C(=O)NC1CCN(c2cc(-c3ccc(OC)cc3)[nH]n2)C1 (centres undefined)	35µM*	-19%	?	i
CN1CCc2c([nH]c3ccccc23)C12CCN(C(=O)c1ccc(Cn3ccnc3)o1)CC2	-24%	1%	89µM*	i
CC[C@H]1CN(C(=O)Nc2cccc(C(F)(F)F)c2)CC[C@H]1CC(=O)NCc1ccc(OC)cc1	?	?	40µM*	i
CC(C)S(=O)(=O)c1ncc(CN(C)Cc2cnn(C)c2)n1CCc1ccccc1	-19%	-7%	-6%	i
